From PubChem BioAssay
Cy5 interf NS3h: Cy5 fluorescence quenchers or enhancers, artefact control for HCV NS3 helicase inhibitor project, biochemical, ChemBridge library, Cy5 readout; fluorescence interference ratio at 100 µM; actives 6% (n = 16,000); Cy5-dT15 DNA with NS3h, fluorescence interference; actives lie on both sides; signal over control mean, under 1 quenches;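 active = compound fluorescence over control fluorescence at most 0.8, a quencher, or at least a set upper limit, an enhancer; inactive = ratio between 0.8 and the set upper limit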
NS3h inh CB: HCV NS3 helicase inhibitors, primary screen, biochemical, fluorescence polarization, ChemBridge library; actives 1.6% (n = 16,000); NS3h Cy5-dT15 DNA binding; AID 687043, 2013; inhibition, % at 100 µM;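 active = inhibition above the average over every tested compound plus 3 SD, cut at about 40% in these data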
Hits are given with their value; i = inactive. Most compounds without a hit are left out; they make up all but 6.9% or so of the library.

SMILES	Cy5 interf NS3h	NS3h inh CB
CC(C)OC(=O)c1cnn2c(C(F)(F)F)cc(-c3ccc(F)cc3)nc12	i	i
O=C(COc1ccccc1)C(=C(O)c1ccccc1)c1nc2ccccc2[nH]1	1.4	i
CCN1C(=O)/C(=C/c2cccc(OC(=O)c3ccccc3I)c2)SC1=S	0.74	i
Cc1ccc(C(=O)O)cc1N1C(=O)C2C3C=CC(C3)C2C1=O (stereo not given)	i	i
CCOc1cc(/C=C/C(=O)O)cc(I)c1OCC	i	i
Cc1ccc(C(=O)Oc2cccc(C3C4=C(CC(C)(C)CC4=O)NC4=C3C(=O)c3ccccc34)c2)cc1 (stereo not given)	i	i
Cc1c(C(=O)O/N=C(/N)Cc2cccc3ccccc23)cccc1[N+](=O)[O-]	i	i
Cc1cc(OCC(=O)Nc2cccnc2)cc(C)c1Cl	0.8	i
CNC(=O)c1ccc(N(C)S(=O)(=O)c2ccccc2)cc1	i	i
O=C(Nc1cccc(C(F)(F)F)c1)c1cnn2c(C(F)(F)F)cc(-c3cccs3)nc12	0.66	i
COC(=O)C(CCCC(C(=O)OC)C(=O)OC)C(=O)OC	0.68	i
COc1ccccc1N1C(=O)NC(=O)C(=Cc2cc(OC)c(O)c([N+](=O)[O-])c2)C1=O	i	i
O=C1ON=C(c2ccc(Cl)cc2)/C1=C/c1ccccc1Cl	i	i
CCc1nc2ccccc2n1Cc1ccc([N+](=O)[O-])cc1	i	i
Nc1ccc2nc(SCC(=O)NCc3ccco3)sc2c1	i	i
N#CC1=C(N)C(C#N)(C#N)C(c2ccc(Cl)cc2Cl)C2CCCC=C12 (stereo not given)	1.2	i
O=[N+]([O-])c1ccc(-c2cn3c(n2)sc2ccccc23)cc1	0.65	i
O=S(=O)(c1ccc2c(c1)Cc1cc(S(=O)(=O)n3cnc4ccccc43)ccc1-2)n1cnc2ccccc21	0.64	i
Cc1ccccc1NC(=O)c1ccc(OCC(C)C)cc1	0.757	i
Cc1ccc(S(=O)(=O)N2CCC(O)CC2C)cc1 (stereo not given)	0.74	i
CCSc1nnc(NC(=O)c2ccc(Br)o2)s1	0.771	i
COC(=O)CN(c1ccccc1)S(=O)(=O)c1ccccc1[N+](=O)[O-]	i	i
O=C(O)c1cnn2c1NC(c1ccc(F)cc1)CC2C(F)(F)F (stereo not given)	i	i
COc1ccc(OC)c(NC(=O)/C(=C/c2ccccc2)c2ccccc2)c1	0.61	i
CC(=O)Nc1ccc(C(=O)Nc2ccc(Br)cc2F)cc1	i	i
SMILES	Cy5 interf NS3h	NS3h inh CB
O=C(O)CCCNC(=O)COc1ccccc1	i	i
O=C(C1=C(O)C(=O)N(c2nncs2)C1c1ccc(F)cc1)c1cccs1 (stereo not given)	i	i
O=C(NN1C(=O)c2ccccc2C1=O)c1ccccc1O	i	i
O=C(/C=C/c1ccccc1)Nc1ccccc1I	i	i
COc1ccc(-c2cc(C(F)(F)F)n3nc(C(=O)NCCCn4ccnc4)c(Cl)c3n2)cc1	0.68	i
Cc1ccccc1OCCOc1ccc(/C=c2\sc3nc4ccccc4n3c2=O)cc1	i	i
Cc1ccc(C)c(OCCCCN2CCCC2)c1C	0.72	i
Cc1ccc(-c2cc(C(F)(F)F)n3nc(C(=O)OC(C)C)cc3n2)cc1	i	i
CCN1C(=O)/C(=C\c2ccc(N(C)C)cc2)SC1=S	1.2	i
Cc1occc1C(=O)NNC(=O)c1ccc(Cl)cc1	i	i
COc1cc(CC(=O)O)c([N+](=O)[O-])cc1OC	0.65	i
COc1ccccc1N1C(=O)C(=Cc2cccn2C)C(=O)NC1=S	0.68	44
COc1ccc(NC(=O)c2ccco2)cc1	i	i
COc1ccc(NC(=O)C(=O)NCc2ccc(C)cc2)c(OC)c1	i	i
CC1=NN(c2ccccc2)C(=O)/C1=C\c1cc([N+](=O)[O-])ccc1N(C)C	i	i
O=C(Nc1cccc(Cl)c1Cl)c1cc2nc(-c3ccc([N+](=O)[O-])cc3)cc(C(F)(F)F)n2n1	0.785	i
COC(=O)C1=C(C(=O)OC)SC2(S1)C(C(=O)OC)=C(C(=O)OC)SC1=C2c2cccc(OC)c2NC1(C)C	i	i
COc1ccc(C)cc1NC(=O)C(=O)NCCCO	i	i
CCN(C(=O)c1cc(OC)c(OC)cc1[N+](=O)[O-])c1ccccc1	i	i
Cc1c(Cl)c([N+](=O)[O-])nn1CC(=O)N1CCCC1	i	i
Cc1ccccc1NCn1c(=S)oc2ccccc21	0.65	i
CCCN(CCC)C(=O)c1ccccc1	i	i
COc1ccc(C(=O)NCCCNc2ccc([N+](=O)[O-])cc2Cl)cc1OC	i	i
COc1cc(OC)cc(C(=O)O/N=C(/c2ccncc2)c2ccc([N+](=O)[O-])cc2)c1	0.61	i
Cc1cccc(NCN2C(=O)S/C(=C/c3ccccc3Cl)C2=O)c1	i	i
SMILES	Cy5 interf NS3h	NS3h inh CB
Cc1ccc2[nH]c(O)c(N=Nc3ccc([N+](=O)[O-])cc3[N+](=O)[O-])c2c1Br	0.741	i
COc1ccc(S(=O)(=O)Nc2ncccc2O)cc1	i	i
O=C(O)CN(c1ccc(Cl)cc1)S(=O)(=O)c1ccccc1	i	i
Cc1c(OCC(=O)c2ccccc2)ccc2c1oc(=O)c1ccccc12	i	i
COc1ccc(S(=O)(=O)N2CCN(C(=O)c3cccc(F)c3)CC2)cc1	i	i
CCCOc1c(Br)cc(C2C3=C(CC(C)(C)CC3=O)OC3=C2C(=O)CC(C)(C)C3)cc1OC	i	i
CC(Oc1ccc2c3c(c(=O)oc2c1)CCC3)c1ccccc1 (stereo not given)	i	i
Cc1cccc(C2OC3(C(=O)c4ccccc4C3=O)C3C(=O)N(c4ccccc4Br)C(=O)C23)c1 (stereo not given)	i	i
O=C1OC(C23CC4CC(CC(C4)C2)C3)=N/C1=C\c1ccccc1	i	i
O=Cc1ccc(/C=C2/SC(=S)N(Cc3ccccc3)C2=O)cc1	0.72	i
Cc1ccc(/C(N)=N\OC(=O)c2ccc([N+](=O)[O-])cc2)cc1	i	i
Clc1ccc(-c2ccc(/C=N/n3cnnc3)o2)c(Cl)c1	0.71	i
O=C(Nc1cccc(Cl)c1)c1cc2nc(-c3ccc4c(c3)OCO4)cc(C(F)(F)F)n2n1	0.666	i
CCOc1ccc(-c2cc(C)n3nc(C(=O)Nc4cc(OC)c(Cl)cc4OC)cc3n2)cc1	i	i
COc1cc(NC(=O)COc2ccc3ccccc3c2)cc(OC)c1	i	i
O=C1C2C(c3ccc(Cl)cc3)OC3(C(=O)c4ccccc4C3=O)C2C(=O)N1c1ccc(F)c([N+](=O)[O-])c1 (stereo not given)	i	i
CC(Oc1ccc(Br)cc1)C(=O)N/N=C\c1ccccc1O (stereo not given)	i	i
COc1cccc(NC(=O)/C(=C/c2ccccc2)c2ccccc2)c1	i	i
FC(F)(F)c1ccc(CN2CCN(Cc3c[nH]c4ccccc34)CC2)cc1	i	i
COc1ccc2c(c1[N+](=O)[O-])CCC/C2=N\OC(=O)c1cccc2ccccc12	i	i
N#C/C(=C/c1ccc(-c2ccc(C(=O)O)c(Cl)c2)o1)C(=O)Nc1ccccc1	i	i
CCc1nnc(NS(=O)(=O)c2ccc(NC(=S)NC(=O)/C=C/c3ccc(C(C)C)cc3)cc2)s1	i	44
Cc1cc(OCC(=O)Nc2ccccc2[N+](=O)[O-])cc(C)c1Cl	0.732	i
O=C(Oc1cccc2ccccc12)c1cccc([N+](=O)[O-])c1	i	i
O=C1OC(COc2ccccc2)CN1c1ccc(Cl)c(Cl)c1 (stereo not given)	i	i
Cc1cccc(/C=C2/SC(=S)N(C)C2=O)c1	0.68	i
CCN(CC)C(=O)CN(c1ccccc1OC)S(=O)(=O)c1ccccc1	i	i
O=C(/C=C/c1ccc(-c2cccc([N+](=O)[O-])c2)o1)c1cccs1	i	i
COc1ccc(C2CC(C(F)(F)F)n3nc(C(=O)O)cc3N2)cc1OC (stereo not given)	0.65	i
